Activity calls are given as the source filed them.
What was measured:
[1] = system: Plasmodium falciparum Sir2 (PF13_0152, Sir2A); experiment: Plasmodium falciparum Sir2A binding compounds – biochemical, small-molecule microarray, 635 nm fluorescence, primary screen (AID 1098); settings: fluorescence 635 nm, higher = more signal;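 note: score merges spot fluorescence intensity with its signal-to-noise ratio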
[2] = probe aDKK1 binding to arrayed compounds – biochemical, biotinylated probe, 635/667 nm fluorescence, primary screen (AID 1099); settings: small-molecule microarray, higher = more signal;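 note: score merges 667nm spot fluorescence with signal to noise across triplicate slides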
[3] = probe aCHRDL2 binding to arrayed compounds – biochemical, biotinylated probe, 635/667 nm fluorescence, primary screen (AID 1100); settings: small-molecule microarray, higher = more signal
[4] = change in splice reporter luminescence, either direction, cell-based, HEK293, spliceosome inhibition project, primary screen (AID 1101); settings: HEK293 splicing luciferase reporter, 24 h, higher = more signal, called active from +8 up or from −8 down;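 note: HEK293 cells carrying a splicing-competent luciferase reporter gene; test concentration not given here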
[5] = target: Fibroblast growth factor 10 (Homo sapiens) (UniProt O15520); experiment: compounds binding fibroblast growth factor 10 – biochemical, small-molecule microarray, 635 nm fluorescence, primary screen (AID 1102); settings: FGF10 binding, fluorescence 635 nm, higher = more signal
[6] = system: glycogen synthase kinase-3 (GSK3A per assay name; protocol says GSK3B); experiment: compounds binding glycogen synthase kinase-3 – biochemical, small-molecule microarray, 635 nm fluorescence, GSK3A, primary screen (AID 1103); settings: fluorescence 635 nm, higher = more signal; note: the record names both GSK3A and GSK3B
[7] = target: Epidermal growth factor receptor (Homo sapiens) (UniProt P00533); experiment: compounds binding epidermal growth factor receptor – biochemical, small-molecule microarray, 635 nm fluorescence, primary screen (AID 1104); settings: EGFR binding, higher = more signal;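 note: score merges 667 nm emission intensity with spot signal to noise over triplicate slides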
[8] = target: Follistatin-related protein 3 (Homo sapiens) (UniProt O95633); experiment: compounds binding follistatin-related protein 3 – biochemical, small-molecule microarray, 635 nm fluorescence, primary screen (AID 1105); settings: FSTL3 binding, higher = more signal;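 note: score merges emission near 667 nm and signal to noise per printed spot across three slides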
[9] = target: Dickkopf-related protein 1 (Homo sapiens) (UniProt O94907); experiment: small molecules binding DKK1 protein – biochemical, small-molecule microarray, 635 nm fluorescence scan, primary screen (AID 1106); settings: higher = more signal;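 note: score merges emission near 667 nm with signal to noise over three replicate slides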
[10] = system: Inhibin beta A chain (activin A); experiment: small molecules binding activin A – biochemical, small-molecule microarray, 635 nm fluorescence scan, primary screen (AID 1107); settings: INHBA, higher = more signal;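 note: mouse activin A protein probed at 4.33 µg/mL on printed slides; score merges bound-protein fluorescence near 667 nm with spot signal-to-noise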
[11] = system: Human papillomavirus type 1a protein E7 (residues 44-93); experiment: small molecules binding HPV E7 44-93 – biochemical, small-molecule microarray, residues 44-93, 635 nm fluorescence, primary screen (AID 1108); settings: fluorescence 635 nm, higher = more signal;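 note: E7 fragment applied at 1 µg/mL in TBST for 1 h at 4 C; score combines spot fluorescence with its signal to noise ratio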
[12] = hepatitis C replication reporter changes, two-sided – Huh7 cells, luciferase reporter, HCV replication inhibitor project, primary screen (AID 1109); settings: Huh7 HCV replicon luciferase reporter, 48 h; higher = more signal;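 note: huh7 hepatoma cells harbouring a luciferase neomycin HCV replicon reporter; luciferase luminescence as measure of HCV replicon replication; test concentration not given here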
[13] = target: Left-right determination factor 2 (Homo sapiens) (UniProt O00292); experiment: small molecules binding LEFTY2 protein – biochemical, small-molecule microarray, 635 nm fluorescence scan, primary screen (AID 1110); settings: higher = more signal
[14] = target: Calmodulin-1 (Homo sapiens) (UniProt P0DP23); experiment: small molecules binding calmodulin-1 with EGTA – biochemical, small-molecule microarray, Cy5-labelled CALM1, profiling panel (AID 1111); settings: Cy5-CALM1 binding fluorescence, higher = more signal;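 note: labelled calmodulin applied in Tris saline Tween buffer holding calcium plus EGTA and DTT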
[15] = target: Calmodulin-1 (Homo sapiens) (UniProt P0DP23); experiment: small molecules binding Ca-loaded calmodulin-1 – biochemical, small-molecule microarray, Cy5-labelled CALM1, plus calcium, artefact control for SMM control-protein annotation, profiling panel (AID 1112); settings: Cy5-CALM1 binding fluorescence, higher = more signal;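 note: score merges spot fluorescence with signal to noise from triplicate slides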
[16] = probe aWnt5a binding to arrayed compounds – biochemical, biotinylated probe, 635/667 nm fluorescence, primary screen (AID 1113); settings: small-molecule microarray, higher = more signal;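 note: score merges 667 nm fluorescence intensity with signal-to-noise per printed feature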
[17] = probe aShh binding to arrayed compounds – biochemical, biotinylated probe, 635/667 nm fluorescence, primary screen (AID 1114); settings: small-molecule microarray, higher = more signal;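 note: probe is biotin-labelled aShh protein from a stem cell growth factor screen; measures binding of labelled protein to compounds printed on the slide; score merges feature fluorescence at 667 nm with signal-to-noise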
[18] = probe aNog binding to arrayed compounds – biochemical, biotinylated probe, 635/667 nm fluorescence, primary screen (AID 1115); settings: small-molecule microarray, higher = more signal;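 note: probe is biotinylated aNog protein used at 0.15 µg/mL for 1 h at 4 C; z-score combines 667 nm fluorescence of each spot with its signal to noise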
[19] = target: Torsin-1A-interacting protein 1 (Homo sapiens) (UniProt Q5JTV8); experiment: compound microarray binding of lysate hLAP1 – cell lysate, small-molecule microarray, COS7 lysate, 635/667 nm fluorescence, primary screen (AID 1116); settings: 635 nm fluorescence, higher = more signal
[20] = target: Alpha-bungarotoxin (Bungarus multicinctus) (UniProt P60615); experiment: compounds binding labelled alpha-BTX control protein – biochemical, small-molecule microarray, Alexa647 label, 635/667 nm fluorescence, artefact control for SMM control protein annotation, profiling panel (AID 1117); settings: alpha-BTX-A647 binding fluorescence, higher = more signal
Chain of Alpha-bungarotoxin (Bungarus multicinctus) (P60615 whole entry, looked up): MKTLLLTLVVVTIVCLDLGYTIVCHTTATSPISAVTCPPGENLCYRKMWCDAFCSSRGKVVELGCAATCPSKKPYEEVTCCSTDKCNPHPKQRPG

Chain of Torsin-1A-interacting protein 1 (Homo sapiens) (Q5JTV8 whole entry, looked up): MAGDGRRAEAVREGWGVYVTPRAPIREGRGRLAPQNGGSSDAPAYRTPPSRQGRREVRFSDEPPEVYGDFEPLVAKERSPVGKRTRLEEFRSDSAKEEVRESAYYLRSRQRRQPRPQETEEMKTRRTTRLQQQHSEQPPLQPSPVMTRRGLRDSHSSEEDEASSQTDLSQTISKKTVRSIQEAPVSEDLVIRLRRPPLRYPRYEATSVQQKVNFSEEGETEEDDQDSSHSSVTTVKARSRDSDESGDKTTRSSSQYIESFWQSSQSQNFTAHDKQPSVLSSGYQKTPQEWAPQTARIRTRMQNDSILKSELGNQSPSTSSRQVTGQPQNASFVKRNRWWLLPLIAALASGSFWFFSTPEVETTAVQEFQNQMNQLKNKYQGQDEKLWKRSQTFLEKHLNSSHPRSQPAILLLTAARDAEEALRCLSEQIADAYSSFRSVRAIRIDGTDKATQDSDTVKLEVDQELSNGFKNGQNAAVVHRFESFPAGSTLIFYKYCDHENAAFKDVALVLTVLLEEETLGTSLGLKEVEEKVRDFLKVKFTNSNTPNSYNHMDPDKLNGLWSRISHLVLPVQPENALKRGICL
Chain of Epidermal growth factor receptor (Homo sapiens) (P00533 whole entry, looked up): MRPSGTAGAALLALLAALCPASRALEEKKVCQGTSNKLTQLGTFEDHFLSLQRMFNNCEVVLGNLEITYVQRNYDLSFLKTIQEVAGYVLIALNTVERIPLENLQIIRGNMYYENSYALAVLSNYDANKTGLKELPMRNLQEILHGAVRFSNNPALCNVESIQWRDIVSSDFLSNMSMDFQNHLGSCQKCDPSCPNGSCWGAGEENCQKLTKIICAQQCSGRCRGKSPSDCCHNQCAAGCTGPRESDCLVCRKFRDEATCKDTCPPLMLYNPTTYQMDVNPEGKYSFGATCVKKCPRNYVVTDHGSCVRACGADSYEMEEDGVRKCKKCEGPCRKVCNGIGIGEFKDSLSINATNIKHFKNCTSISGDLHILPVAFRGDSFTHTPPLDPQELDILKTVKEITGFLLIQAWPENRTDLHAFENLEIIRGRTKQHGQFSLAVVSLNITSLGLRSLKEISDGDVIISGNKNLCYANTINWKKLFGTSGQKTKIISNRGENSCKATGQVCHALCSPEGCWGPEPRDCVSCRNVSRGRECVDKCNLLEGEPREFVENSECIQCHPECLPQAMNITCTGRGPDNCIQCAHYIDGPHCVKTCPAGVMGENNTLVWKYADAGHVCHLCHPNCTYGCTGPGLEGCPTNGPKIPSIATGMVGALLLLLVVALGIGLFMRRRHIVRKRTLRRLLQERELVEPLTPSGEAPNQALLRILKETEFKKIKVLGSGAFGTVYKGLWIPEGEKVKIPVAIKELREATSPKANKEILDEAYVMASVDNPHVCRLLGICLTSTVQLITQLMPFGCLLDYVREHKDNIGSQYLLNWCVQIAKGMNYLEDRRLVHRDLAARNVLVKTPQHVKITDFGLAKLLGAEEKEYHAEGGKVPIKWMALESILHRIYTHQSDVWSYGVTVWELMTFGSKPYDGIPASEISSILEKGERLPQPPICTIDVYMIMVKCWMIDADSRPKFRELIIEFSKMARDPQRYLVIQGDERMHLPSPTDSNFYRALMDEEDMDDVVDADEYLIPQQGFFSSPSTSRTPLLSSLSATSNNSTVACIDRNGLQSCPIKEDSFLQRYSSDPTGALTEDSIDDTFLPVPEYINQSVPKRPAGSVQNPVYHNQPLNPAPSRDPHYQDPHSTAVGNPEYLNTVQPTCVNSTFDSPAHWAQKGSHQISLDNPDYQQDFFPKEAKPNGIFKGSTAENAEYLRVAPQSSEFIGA
Chain of Follistatin-related protein 3 (Homo sapiens) (O95633 whole entry, looked up): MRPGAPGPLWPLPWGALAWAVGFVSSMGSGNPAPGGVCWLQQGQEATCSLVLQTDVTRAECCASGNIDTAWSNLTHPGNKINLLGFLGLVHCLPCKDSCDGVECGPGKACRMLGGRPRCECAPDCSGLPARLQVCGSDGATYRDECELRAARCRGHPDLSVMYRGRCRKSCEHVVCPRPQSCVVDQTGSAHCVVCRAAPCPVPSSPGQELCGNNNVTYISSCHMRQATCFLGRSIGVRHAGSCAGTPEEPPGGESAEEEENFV
Chain of Dickkopf-related protein 1 (Homo sapiens) (O94907 whole entry, looked up): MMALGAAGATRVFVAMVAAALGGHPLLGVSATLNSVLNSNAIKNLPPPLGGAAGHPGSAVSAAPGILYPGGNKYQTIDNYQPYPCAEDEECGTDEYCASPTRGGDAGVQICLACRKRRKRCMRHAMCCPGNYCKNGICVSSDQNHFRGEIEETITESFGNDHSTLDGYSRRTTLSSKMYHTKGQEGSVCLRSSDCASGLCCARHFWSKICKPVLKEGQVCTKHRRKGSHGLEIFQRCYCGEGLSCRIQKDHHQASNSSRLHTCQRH
Chain of Fibroblast growth factor 10 (Homo sapiens) (O15520 whole entry, looked up): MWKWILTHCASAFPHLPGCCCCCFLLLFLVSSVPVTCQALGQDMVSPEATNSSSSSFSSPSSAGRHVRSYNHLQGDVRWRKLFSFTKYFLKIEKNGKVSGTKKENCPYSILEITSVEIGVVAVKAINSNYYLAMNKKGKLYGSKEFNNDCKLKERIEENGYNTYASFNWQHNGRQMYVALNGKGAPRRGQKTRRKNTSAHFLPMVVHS
Chain of Left-right determination factor 2 (Homo sapiens) (O00292 whole entry, looked up): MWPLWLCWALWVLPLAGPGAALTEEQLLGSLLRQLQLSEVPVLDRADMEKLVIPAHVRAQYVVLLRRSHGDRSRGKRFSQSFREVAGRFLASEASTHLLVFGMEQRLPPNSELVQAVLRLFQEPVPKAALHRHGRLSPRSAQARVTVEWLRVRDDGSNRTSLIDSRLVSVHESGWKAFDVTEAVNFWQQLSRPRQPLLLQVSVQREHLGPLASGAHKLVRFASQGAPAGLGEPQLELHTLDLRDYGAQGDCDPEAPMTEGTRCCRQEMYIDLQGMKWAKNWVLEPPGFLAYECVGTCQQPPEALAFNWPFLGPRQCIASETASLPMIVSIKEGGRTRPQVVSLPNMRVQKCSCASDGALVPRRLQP

| Structure (SMILES) | composite z-score [1] | composite z-score [2] | composite z-score [3] | z-score [4] | composite z-score [5] | composite z-score [6] | composite z-score [7] | composite z-score [8] | composite z-score [9] | composite z-score [10] | composite z-score [11] | z-score [12] | composite z-score [13] | composite z-score [14] | composite z-score [15] | composite z-score [16] | composite z-score [17] | composite z-score [18] | composite z-score [19] | composite z-score [20] |
| --- | --- | --- | --- | --- | --- | --- | --- | --- | --- | --- | --- | --- | --- | --- | --- | --- | --- | --- | --- | --- |
| COCCOC(=O)N1C(=O)[C@@]2(c3cc(C#CCNC(N)=O)ccc31)[C@H](c1ccc(OCCO)cc1)N1[C@H](c3ccccc3)[C@H](c3ccccc3)OC(=O)[C@H]1[C@@H]2C(=O)Nc1nc2ccccc2s1 | 0.337 | 0.997 | 0.88 | 0.0697 (inactive) | 0.574 | -0.289 | 0.0231 | 1.01 | 1 | 0.926 | 0.376 | -1.11 | 1.24 | 0.669 | 0.701 | 0.0136 | 0.187 | 0.402 | 0.114 | 1.37 |
| C[C@]1(C(=O)NCc2ccccc2)c2ccccc2C(=O)N(Cc2cc(C(F)(F)F)cc(C(F)(F)F)c2)[C@H]1c1ccc(CO)cc1 | 0.643 | 0.698 | 0.778 | -1.73 (inactive) | 0.894 | 1.18 | 0.123 | 0.439 | 0.419 | 0.856 | 1.1 | -2.06 | 0.159 | 0.956 | 0.844 | -0.0519 | 1.39 | -0.0047 | 0.541 | 0.615 |
| CO[C@H]1O[C@H](CO)[C@@H](OC(=O)CCc2ccccc2)[C@@H]2OC(=O)[C@H](Cc3cccc(Br)c3)C/C=C/C[C@@H](Cc3cccc(Br)c3)C(=O)O[C@@H]12 | 1.6 | 0.385 | 0.874 | -2.19 (inactive) | -0.487 | -0.78 | -1.49 | -0.753 | -0.402 | 0.951 | 0.234 | -0.93 | -0.798 | -0.638 | -0.282 | -0.0819 | 0.103 | 0.146 | -0.0066 | 2.14 |
| Cc1ccc(N2C(=O)c3ccccc3[C@](C)(C(=O)NCC(C)C)[C@@H]2c2ccc(CO)cc2)nc1 | 1.78 | 0.504 | 0.481 | -0.237 (inactive) | -0.587 | -0.856 | -0.45 | -0.775 | -0.29 | 1 | -1.1 | 0.324 | -0.337 | -0.584 | -1.07 | -0.0405 | -0.0257 | -0.172 | -0.367 | -0.809 |
| C=C(CCCC)C(=O)CC[C@@H](OC(C)=O)c1ccccc1OCCO | 1.34 | -0.283 | -0.16 | 0.419 (inactive) | -0.675 | -1.31 | -1.36 | -1.06 | -0.376 | 0.857 | -1.03 | -3.42 | -0.941 | -0.923 | -1.13 | -0.154 | 0.0278 | -0.618 | -0.572 | -1.31 |
| [N-]=[N+]=NCc1ccccc1C[C@@]1(C(=O)O)N=C(c2ccc(OCCCO)cc2)O[C@@H]1c1ccccc1N=[N+]=[N-] | 1.44 | 0.076 | 0.917 | -1.11 (inactive) | 0.479 | 0.771 | 0.0583 | 0.633 | -0.688 | 0.911 | 1.42 | -1.25 | 0.101 | -0.281 | -0.222 | -0.0236 | -0.138 | -0.316 | 0.938 | 0.552 |
| CO[C@H]1COC(=O)[C@H](C)COC(=O)[C@H](Cc2ccccc2)NC(=O)CC=C[C@H]1C | 1.01 | -0.345 | -1.3 | -0.857 (inactive) | 0.245 | -0.232 | 0.843 | 1.31 | 1.68 | 1.26 | -0.943 | -0.56 | 1.09 | -1.37 | -1.74 | 0.266 | 0.223 | 0.653 | -0.0597 | -0.948 |
| COC(=O)[C@@]1(Cc2ccccc2)[C@H]2c3cc(C(=O)N4CCCC4)n(CCN4CNCC4=O)c3C[C@H]2CN1C(=O)c1ccccc1 | 0.0939 | 0.862 | 0.904 | 2.52 (inactive) | 0.0557 | 0.77 | 0.0908 | 0.47 | -0.292 | 1.05 | 0.871 | -0.857 | 0.172 | 1.91 | 0.265 | -0.0519 | -0.288 | -0.197 | 0.911 | 0.98 |
| CO[C@H]1COC(=O)CC=C[C@H](C)COC(=O)[C@@H](OCc2ccccc2)C=C[C@@H]1C | 0.558 | -1.12 | -1.62 | -1.71 (inactive) | 0.429 | 1.28 | 0.711 | 1.2 | 2.07 | 0.924 | -0.217 | 0.165 | 1.5 | -1.51 | -2.68 | -0.286 | -0.283 | -0.424 | 0.237 | -0.74 |
| CC(C)C[C@@H]1NC(=O)[C@H]2C[C@@H](C(=O)NCCCCCC[N+](C)(C)C)[C@@H](c3ccc(O)cc3)N2C1=O | 1.46 | -0.196 | 0.0009 | -0.177 (inactive) | -0.563 | -0.595 | -0.403 | 1.28 | 0.505 | 0.446 | 0.183 | 0.549 | -0.29 | -0.602 | -0.781 | -0.229 | 0.0856 | -0.169 | 0.418 | -0.111 |
| COc1ccc(-c2ccccc2[C@@H]2N[C@H](C(=O)O)CC[C@H]2C)cc1 | 0.0888 | -0.267 | -0.519 | -1.21 (inactive) | 0.262 | 0.387 | 0.418 | 0.336 | 0.526 | 0.135 | 0.404 | -0.388 | 0.594 | -0.27 | -0.699 | -0.0222 | 0.138 | 0.432 | 0.583 | 0.288 |
| CO[C@H]1COC(=O)CC=C[C@H](C)[C@@H](OC)COC(=O)[C@H](Cc2ccccc2)NC(=O)CC=C[C@@H]1C | 1.49 | -1.1 | -1.86 | -1.34 (inactive) | -0.0885 | 0.344 | 0.514 | 1.22 | 1.96 | 1.72 | -1.64 | -0.74 | 1.12 | -1.67 | -3.12 | -0.144 | -0.11 | -0.537 | -0.272 | -1.24 |

— PubChem BioAssay
